# Assay results as given in PubChem BioAssay.
# Activity calls are given as the source filed them.
# Experiments:
# [1] = test system: PRMT1 (protein arginine N-methyltransferase 1); experiment: PRMT1 binders on small-molecule microarrays, primary screen, biochemical, small-molecule microarray, 635 nm fluorescence (AID 1088); conditions: small-molecule microarray binding, higher = more signal;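 note: binding of Prmt1 protein to compounds spotted on small-molecule microarray slides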
# [2] = yeast growth modulation, basal conditions, primary screen, YJM789 clinical isolate, OD600, 24 h (AID 1089);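 note: growth of clinical yeast isolate S. cerevisiae YJM 789 seeded 1000 cells per well; test concentration not given here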; conditions: S. cerevisiae YJM789 growth, higher = more signal, called active from +8 up or from −8 down
# [3] = fission yeast growth modulation, primary screen, strain 972, OD600, 24 h, no modulator (AID 1090);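 note: basal condition with compound alone and no growth modifier present; test concentration not given here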; conditions: S. pombe 972 growth, higher = more signal, called active from +8 up or from −8 down
# [4] = S. cerevisiae growth modulation with rapamycin, primary screen, strain BY4716, OD600, 96 h (AID 1091); conditions: higher = more signal, called active from +8 up or from −8 down; note: test concentration not given here
# [5] = target: Torsin-1A-interacting protein 2 (Homo sapiens) (UniProt Q8NFQ8); experiment: LULL1 binders on small-molecule microarray, primary screen, cell lysate, human LULL1 lysate, 635/667 nm fluorescence (AID 1092); conditions: hLULL1 lysate binding, 635 nm fluorescence, higher = more signal;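 note: probe is lysate of COS7 cells overexpressing human LULL1; score merges per-feature 667 nm fluorescence with signal-to-noise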
# [6] = E. coli growth modulation, two-sided OD650, primary screen, E. coli filamentation project, strain DRC41, 24 h (AID 1093); conditions: OD650, 24 h, higher = more signal, called active from +8 up or from −8 down;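 note: MC1000 strain lacking acrAB efflux and sulA so SOS filamentation is blocked; test concentration not given here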
# [7] = small-molecule microarray binders of probe aLefty2, primary screen, biochemical, biotinylated probe, 635/667 nm fluorescence (AID 1094); conditions: higher = more signal;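 note: score merges spot fluorescence near 667 nm with spot signal-to-noise ratio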
# [8] = test system: Noggin (protein binding on small-molecule microarray); experiment: Noggin binders on small-molecule microarray, primary screen, biochemical, 635/667 nm fluorescence (AID 1095); conditions: 635 nm fluorescence, higher = more signal;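 note: score merges 667 nm feature fluorescence with signal to noise over triplicate slides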
# [9] = target: Neurogenic locus notch homolog protein 3 (Homo sapiens) (UniProt Q9UM47); experiment: NOTCH3 binders on small-molecule microarray, primary screen, biochemical, 635/667 nm fluorescence (AID 1096); conditions: NOTCH3 binding, 635 nm fluorescence, higher = more signal
# [10] = small-molecule microarray binders of probe aEGFR, primary screen, biochemical, biotinylated probe, 635/667 nm fluorescence (AID 1097); conditions: higher = more signal;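 note: probe is a biotinylated anti-EGFR antibody binding compounds printed on slides; score combines fluorescence near 667 nm and signal to noise of each spot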
# Chain of Torsin-1A-interacting protein 2 (Homo sapiens) (Q8NFQ8 whole entry, looked up): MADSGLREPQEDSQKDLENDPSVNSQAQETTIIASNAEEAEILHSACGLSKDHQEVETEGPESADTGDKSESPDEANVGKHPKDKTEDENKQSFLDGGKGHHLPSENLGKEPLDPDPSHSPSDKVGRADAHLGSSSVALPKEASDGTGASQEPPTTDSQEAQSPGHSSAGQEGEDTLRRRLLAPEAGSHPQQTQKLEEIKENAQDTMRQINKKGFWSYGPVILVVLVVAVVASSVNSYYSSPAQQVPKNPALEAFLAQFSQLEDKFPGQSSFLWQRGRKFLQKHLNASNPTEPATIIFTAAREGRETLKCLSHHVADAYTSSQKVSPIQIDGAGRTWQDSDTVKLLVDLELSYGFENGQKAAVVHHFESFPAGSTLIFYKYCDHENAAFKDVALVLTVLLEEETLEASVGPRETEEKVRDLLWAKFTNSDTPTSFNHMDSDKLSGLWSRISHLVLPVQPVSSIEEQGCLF
# Chain of Neurogenic locus notch homolog protein 3 (Homo sapiens) (Q9UM47 whole entry, looked up): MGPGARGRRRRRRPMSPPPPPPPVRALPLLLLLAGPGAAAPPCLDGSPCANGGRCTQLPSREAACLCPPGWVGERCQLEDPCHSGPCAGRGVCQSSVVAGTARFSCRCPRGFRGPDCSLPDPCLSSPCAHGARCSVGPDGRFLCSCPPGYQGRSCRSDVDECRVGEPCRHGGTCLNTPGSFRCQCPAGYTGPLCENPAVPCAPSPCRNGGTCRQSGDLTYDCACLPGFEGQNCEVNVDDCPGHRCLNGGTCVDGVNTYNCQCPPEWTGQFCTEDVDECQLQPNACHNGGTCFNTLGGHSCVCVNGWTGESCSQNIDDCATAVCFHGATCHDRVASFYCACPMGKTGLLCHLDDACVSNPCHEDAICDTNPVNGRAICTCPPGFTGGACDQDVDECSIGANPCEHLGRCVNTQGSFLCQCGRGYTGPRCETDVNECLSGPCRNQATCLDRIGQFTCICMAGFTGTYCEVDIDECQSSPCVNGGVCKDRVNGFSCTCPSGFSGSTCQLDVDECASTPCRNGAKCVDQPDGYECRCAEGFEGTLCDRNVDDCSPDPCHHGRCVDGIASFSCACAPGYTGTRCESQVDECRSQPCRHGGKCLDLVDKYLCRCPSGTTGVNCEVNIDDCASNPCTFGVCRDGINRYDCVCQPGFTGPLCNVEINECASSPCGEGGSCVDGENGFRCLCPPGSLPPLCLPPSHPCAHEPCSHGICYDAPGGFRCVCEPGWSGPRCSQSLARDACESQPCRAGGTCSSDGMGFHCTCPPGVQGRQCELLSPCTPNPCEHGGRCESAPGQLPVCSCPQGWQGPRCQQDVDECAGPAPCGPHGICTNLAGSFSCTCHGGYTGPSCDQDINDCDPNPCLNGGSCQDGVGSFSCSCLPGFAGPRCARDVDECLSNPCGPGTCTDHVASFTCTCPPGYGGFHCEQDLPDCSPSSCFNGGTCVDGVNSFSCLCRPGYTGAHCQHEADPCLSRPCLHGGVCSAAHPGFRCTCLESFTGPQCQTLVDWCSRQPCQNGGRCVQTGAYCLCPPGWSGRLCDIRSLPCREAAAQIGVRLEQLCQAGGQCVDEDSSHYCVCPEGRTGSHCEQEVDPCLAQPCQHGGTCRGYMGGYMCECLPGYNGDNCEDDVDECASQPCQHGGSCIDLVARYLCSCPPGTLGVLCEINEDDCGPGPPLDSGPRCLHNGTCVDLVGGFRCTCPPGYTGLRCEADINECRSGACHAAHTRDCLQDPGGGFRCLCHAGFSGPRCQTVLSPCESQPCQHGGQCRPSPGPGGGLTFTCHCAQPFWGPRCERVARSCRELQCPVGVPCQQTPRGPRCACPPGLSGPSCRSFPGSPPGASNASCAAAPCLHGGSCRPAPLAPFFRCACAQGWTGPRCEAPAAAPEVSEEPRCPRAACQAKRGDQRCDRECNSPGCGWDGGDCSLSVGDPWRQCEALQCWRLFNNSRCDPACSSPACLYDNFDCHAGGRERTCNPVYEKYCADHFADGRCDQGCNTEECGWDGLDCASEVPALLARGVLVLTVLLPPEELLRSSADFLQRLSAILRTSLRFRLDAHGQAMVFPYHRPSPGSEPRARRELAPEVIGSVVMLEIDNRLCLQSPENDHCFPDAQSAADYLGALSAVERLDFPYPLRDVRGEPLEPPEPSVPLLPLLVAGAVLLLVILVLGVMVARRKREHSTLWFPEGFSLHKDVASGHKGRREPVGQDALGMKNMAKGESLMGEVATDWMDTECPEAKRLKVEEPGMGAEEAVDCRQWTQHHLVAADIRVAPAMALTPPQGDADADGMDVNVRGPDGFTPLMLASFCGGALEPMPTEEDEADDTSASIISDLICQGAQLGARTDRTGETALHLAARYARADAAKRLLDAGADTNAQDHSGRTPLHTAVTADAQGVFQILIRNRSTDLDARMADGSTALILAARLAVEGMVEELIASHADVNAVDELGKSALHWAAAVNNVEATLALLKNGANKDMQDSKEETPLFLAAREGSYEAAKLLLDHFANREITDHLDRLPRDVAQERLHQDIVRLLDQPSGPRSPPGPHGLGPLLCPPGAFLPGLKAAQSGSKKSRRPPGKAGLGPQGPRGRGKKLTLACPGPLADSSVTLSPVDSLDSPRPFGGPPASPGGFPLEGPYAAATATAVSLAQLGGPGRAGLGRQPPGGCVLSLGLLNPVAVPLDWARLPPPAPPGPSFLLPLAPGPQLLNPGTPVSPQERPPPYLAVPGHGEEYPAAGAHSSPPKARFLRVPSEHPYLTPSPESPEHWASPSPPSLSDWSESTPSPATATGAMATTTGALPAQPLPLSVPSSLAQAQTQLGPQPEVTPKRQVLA
Structure (SMILES),composite z-score [1],z-score [2],z-score [3],z-score [4],composite z-score [5],z-score [6],composite z-score [7],composite z-score [8],composite z-score [9],composite z-score [10]
COc1cc(OC)c(C(O)C2C=CC3C(=O)N(c4ccccc4)C(=O)C3N2Nc2ccccc2F)cc1Br (stereo not given),1.58,0.0228 (inactive),1.77 (inactive),0.511 (inactive),3.44,-1.36 (inactive),0.0235,0.662,1.03,-0.0531
Cc1ccc(S[C@]2(C(=O)NCCCN(C)C)CC(=O)N(Cc3ccccc3Cl)[C@@H]2c2ccc(CO)cc2I)cc1,-0.338,0.641 (inactive),-2.52 (inactive),1.43 (inactive),0.605,0.562 (inactive),0.258,-0.845,-1.22,-0.209
COc1ccc([Si](C)(C)[C@H]2[C@H](CC(=O)N3Cc4ccccc4C[C@H]3CO)O[C@@]3(C(=O)N(Cc4cccc(N5C(=O)c6cccc7cccc5c67)c4)c4ccccc43)[C@@H]2C)cc1,1.56,-0.0979 (inactive),0.39 (inactive),1.77 (inactive),2.14,-0.0872 (inactive),-0.173,1.57,1.13,-0.122
O=C1NC(=O)C2C1C=CC(C(O)c1ccc(F)cc1)N2Nc1ccccn1 (stereo not given),0.477,0.128 (inactive),0.42 (inactive),0.333 (inactive),2.64,-1.83 (inactive),-0.103,-0.0682,-0.0883,-0.0271
C=C(CCCC)/C(=C/C[C@H](OC(C)=O)c1cccc(OCCO)c1)c1cc(C(=O)OC)ccc1OC,0.326,0.117 (inactive),-0.602 (inactive),-0.894 (inactive),0.628,1.01 (inactive),-0.101,1.04,0.195,-0.154
CCC[C@@H]1[C@@H](Sc2ccccc2)[C@@H](C(=O)O)[C@H](c2ccc(C)cc2)N1S(=O)(=O)c1ccc(C)cc1,1.56,-0.994 (inactive),0.674 (inactive),-0.698 (inactive),3.45,-0.131 (inactive),0.114,1.05,1.04,0.129
COCCOC(=O)N1C(=O)[C@@]2(c3ccccc31)[C@H](c1ccc(OCCO)cc1)N1[C@H](c3ccccc3)[C@H](c3ccccc3)OC(=O)[C@H]1[C@@H]2C(=O)N1CCN(c2ncccn2)CC1,1.54,1.52 (inactive),1.01 (inactive),5.4 (inactive),2.5,0.374 (inactive),0.101,1.34,1.05,0.241
C=C(COC)/C(=C/C[C@@H](OC(C)=O)c1ccccc1OCCO)c1cc(C(=O)OC)ccc1OC,1.37,1.16 (inactive),-0.145 (inactive),-0.167 (inactive),1.67,0.174 (inactive),-0.0873,0.0363,0.455,-0.0141
COc1ccc(CC[C@H](O)c2cccc(OCC(=O)OC(C)(C)C)c2)cc1,1.55,-2.98 (inactive),-3.06 (inactive),28.1 (active),2.12,0.362 (inactive),0.165,0.956,1.09,0.0656
CCOC(=O)C[C@H]1[C@H](OC(=O)c2ccc(C(=O)c3ccccc3)cc2)[C@@H](NC(=O)c2ccc3ccccc3c2)c2cc(OCCCO)ccc2N1C(=O)c1ccc2ccccc2n1,1.26,0.216 (inactive),-0.629 (inactive),0.256 (inactive),0.962,1.79 (inactive),0.0249,0.836,1.03,0.111
COc1ccc([Si](C)(C)[C@H]2[C@H](CCn3cc([C@H](O)c4ccccc4)nn3)O[C@@]3(C(=O)N(C)c4c(Br)cc(C)cc43)[C@@H]2C)cc1,0.661,0.31 (inactive),0.467 (inactive),1.34 (inactive),-0.168,0.832 (inactive),-0.138,1.96,-0.615,-0.179
C=C(/C(=C/C[C@H](OC(=O)c1ccncc1)c1ccccc1OCCO)c1cc(C(=O)OC)ccc1OC)C(C)C,1.43,0.363 (inactive),0.115 (inactive),2.11 (inactive),2.74,0.329 (inactive),-0.159,0.691,1.13,-0.112
CCOC(=O)C1=CC[C@@H](c2ccccc2)N(S(=O)(=O)C[Si](C)(C)C)[C@H]1c1ccccc1,1.08,-0.514 (inactive),0.984 (inactive),0.416 (inactive),2.26,-0.453 (inactive),0.138,0.291,1.09,0.154
CCCCN1CC=CC23O[C@@H]4/C=C\CCC(C)OC(=O)C4[C@H]2C(=O)N(C(C)CO)[C@@H]3C1=O (stereo not given in full),-1.58,0.324 (inactive),-0.944 (inactive),0.316 (inactive),-1.13,-0.182 (inactive),-0.317,-0.422,-0.878,-0.401
NCCCC[C@@H]1NC(=O)[C@H]2C[C@@H](C(=O)NCc3ccc(F)cc3)[C@@H](c3cccc(OCCO)c3)N2C1=O,1.56,1.74 (inactive),-0.0785 (inactive),0.482 (inactive),2.69,-0.765 (inactive),-0.0258,1.81,1.05,0.0176
NCCCC[C@@H]1NC(=O)[C@H]2C[C@@H](C(=O)O)[C@@H](c3cccc(OCCO)c3)N2C1=O,1.53,1.42 (inactive),-1.66 (inactive),-0.503 (inactive),3.33,-1.31 (inactive),0.781,1.85,1.02,0.703
CN(C)CCCCNC(=O)[C@H]1C[C@H]2C(=O)N[C@@H](Cc3ccccc3)C(=O)N2[C@H]1c1cccc(OCCO)c1,0.193,-1.11 (inactive),0.0737 (inactive),-0.247 (inactive),0.33,1.13 (inactive),-0.0924,0.622,0.307,-0.0512
COCCCNC(=O)[C@@H]1c2ccccc2C(=O)N(C2CCCCC2)[C@H]1c1ccc(CO)cc1,-0.158,-0.0916 (inactive),-0.769 (inactive),-0.285 (inactive),2.86,0.216 (inactive),-0.018,-0.597,-0.47,-0.257
CC(C)C(=C=CC[C@@H](O)c1ccccc1OCCO)C[C@@H](O)c1cc(Cl)cc(Cl)c1O,1.54,-0.0964 (inactive),-1.46 (inactive),-0.443 (inactive),2.7,-0.101 (inactive),-0.108,1.67,1.09,0.0182
COC(=O)c1c(CC[C@@H](CO)NC(=O)N[C@@H](Cc2ccccc2)Cn2cc(-c3cncn3C)nn2)oc(C(C)=O)c1C(=O)OC,1.51,0.268 (inactive),-0.0536 (inactive),-0.131 (inactive),2.99,0.916 (inactive),-0.215,0.801,0.912,-0.142
COC(=O)[C@]1(CO)N=C(c2ccc(OCCCO)cc2)O[C@@H]1c1ccccc1CN=[N+]=[N-],0.575,0.11 (inactive),0.44 (inactive),1.85 (inactive),0.852,0.628 (inactive),-0.0884,0.227,-0.318,-0.285
CC(C)N1CC=CC23O[C@@H]4C=CCCOC(=O)C4[C@H]2C(=O)N(CCCCCO)[C@@H]3C1=O (stereo not given in full),0.08,-0.0489 (inactive),-0.0017 (inactive),-0.569 (inactive),0.988,0.447 (inactive),-0.242,0.154,-0.23,-0.236
CCOC(=O)C[C@H]1[C@H](OC(=O)c2ccc(-c3ccccc3)cc2)[C@@H](NC(=O)CC(C)C)c2cc(OCCCO)ccc2N1C(=O)Cc1ccc(OC)cc1,0.403,-1.15 (inactive),-0.218 (inactive),0.143 (inactive),0.734,-1.1 (inactive),0.19,-0.316,-0.117,-0.0084
COC(=O)[C@@]1(Cc2ccc(F)cc2)[C@H]2c3cc(C(=O)N(C)C)n(CCO)c3C[C@H]2CN1C(=O)c1ccccc1,0.0788,-1.48 (inactive),0.766 (inactive),-0.618 (inactive),2.89,-0.28 (inactive),0.0423,-0.515,-0.562,-0.0271
O=C(NCCO)C1=C[C@H](Oc2ccccc2I)[C@@H](O)[C@H](NCc2ccc(F)cc2)C1,0.517,0.0567 (inactive),-20.5 (active),-0.455 (inactive),-0.992,-0.909 (inactive),-0.212,1.66,-0.0545,-0.202
CCC(CC)C(O)C1C=CC2C(=O)N(C)C(=O)C2N1N1CCCCC1 (stereo not given),1.36,-0.059 (inactive),0.274 (inactive),-0.537 (inactive),3.42,-1.29 (inactive),0.0353,0.334,1.04,0.0142
Cc1c(-c2ccc(-c3ccc(Cl)c(Cl)c3)o2)nc(-c2ccccc2)c2c1CO[Si]2(C(C)C)C(C)C,0.371,-0.657 (inactive),-1.69 (inactive),0.069 (inactive),0.867,-1.34 (inactive),-0.216,0.423,-0.0183,-0.231
O=C1N(Cc2ccccc2)c2ccccc2[C@H]2OC(c3ccc(OCCCO)cc3)=N[C@@]12Cc1ccccc1,1.54,-0.915 (inactive),-0.469 (inactive),6.52 (inactive),2.58,-0.905 (inactive),-0.0058,1.54,1.1,-0.0525
O=C1c2ccccc2[C@](Cc2ccccc2I)(C(=O)O)[C@H](c2ccc(CO)cc2)N1Cc1ccccc1,1.55,-2.23 (inactive),-0.912 (inactive),-1.22 (inactive),2.5,0.66 (inactive),0.0299,-0.57,-0.0277,-0.027
